Measured potencies and affinities stand elsewhere. Active and inactive are the calls of the source. How the calls were made is not given here.
target: CAAX prenyl protease 2 (Homo sapiens) (UniProt Q9Y256); experiment: inhibition of Ras-converting CAAX protease Rce1 – biochemical, yeast membranes, quenched-peptide fluorescence, cherry-pick, dose response (AID 588849); settings: yeast membrane fractions expressing human Rce1, quenched-peptide fluorescence, 4 h; series mostly up to 10 µM
Sequence (Q9Y256 whole entry, looked up): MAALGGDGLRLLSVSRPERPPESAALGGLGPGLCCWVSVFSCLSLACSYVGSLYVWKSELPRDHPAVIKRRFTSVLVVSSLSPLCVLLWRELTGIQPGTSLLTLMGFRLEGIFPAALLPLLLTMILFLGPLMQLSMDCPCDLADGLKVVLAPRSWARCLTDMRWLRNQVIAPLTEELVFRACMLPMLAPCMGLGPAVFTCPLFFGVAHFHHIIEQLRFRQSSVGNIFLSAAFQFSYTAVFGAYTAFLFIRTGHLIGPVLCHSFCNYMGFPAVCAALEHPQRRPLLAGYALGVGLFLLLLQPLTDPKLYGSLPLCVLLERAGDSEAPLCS

outcome, inactive:
Cc1ccccc1NS(=O)(=O)c1ccc(C(=O)NCC(c2ccccc2)N(C)C)cc1 (configuration not stated), CC(C)c1cccc(OCC(=O)Nc2ccc(S(=O)(=O)Nc3ccccn3)cc2)c1, COc1ccc(C)cc1NC(=O)CN1C(=O)COc2ccc(S(=O)(=O)N3CCOCC3)cc21, Cc1cc(N/N=C/c2ccc(O)c(C)c2O)nc(-c2ccccc2O)n1, CCC(=O)Nc1cccc(NC(=S)NC(=O)c2cccs2)c1, O=C(Nc1ccc(N2CCOCC2)c(Cl)c1)c1cc2ccccc2o1, CCOc1ccc(N(CC(=O)NC2CC3CCC2C3)S(=O)(=O)c2ccccc2)cc1 (configuration not stated), COc1ccc(N2CCN(C(=O)c3cc(-c4cccs4)nc4ccccc34)CC2)cc1, CCOc1ccccc1CNC(=O)c1cc2occc2n1C, O=c1c(-c2nnc(SCc3ccc(Cl)c(Cl)c3)o2)cccn1Cc1ccccc1, COc1ccc(-c2ccc3oc(-c4ccc(OC)cc4)c(-c4ccc(OC)cc4)c3c2)cc1, Cc1ccc(-c2c(C(=O)N/N=C/c3cccc(Cl)c3)nnn2-c2nonc2N)cc1, COc1cc2c(cc1OC)C(C)N(C(=O)CCNC(=O)c1ccccc1)CC2 (configuration not stated), Cc1cc(C)cc(N2CC(O)=C(c3nc4ccccc4c(=O)[nH]3)C2=N)c1, CS(=O)(=O)c1ccc(C(=O)OCC(=O)N(CCc2ccccc2)Cc2ccccc2)cc1, Oc1c(N=NC(=S)Nc2ccccc2F)c2ccccc2n1Cc1ccccc1F, COc1cc(-c2nc3ccccn3c2/N=C/c2ccccc2)ccc1O
